Values joined by “and” are separate entries in the source; they are usually repeats but may differ in a detail not shown here. Equal entries are not always repeated. About 800 (0.36%) of roughly 220,000 compounds were called active. The sample as a whole holds a higher share of actives than the screen did. A number with no mark means an inactive call. No stated cut-off is given here; in the data, active means activation above about 33% (passing the limit was not always enough); inactive means the rest.
These compounds were tested against Neuropeptide Y receptor type 1 (Homo sapiens) (UniProt P25929) (assay: activation enhancers of human NPY-Y1 – cell-based, primary screen (AID 1304;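 further: cells stimulated with NPY at EC10 then isoproterenol at EC100; 0% = low agonist plus stimulus and 100% = saturating agonist plus stimulus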)). Conditions: NPY-Y1 expressing cells, potentiator/agonist activation; at 3.6 µM; hits give high values.
Chain of Neuropeptide Y receptor type 1 (Homo sapiens) (P25929 whole entry, looked up): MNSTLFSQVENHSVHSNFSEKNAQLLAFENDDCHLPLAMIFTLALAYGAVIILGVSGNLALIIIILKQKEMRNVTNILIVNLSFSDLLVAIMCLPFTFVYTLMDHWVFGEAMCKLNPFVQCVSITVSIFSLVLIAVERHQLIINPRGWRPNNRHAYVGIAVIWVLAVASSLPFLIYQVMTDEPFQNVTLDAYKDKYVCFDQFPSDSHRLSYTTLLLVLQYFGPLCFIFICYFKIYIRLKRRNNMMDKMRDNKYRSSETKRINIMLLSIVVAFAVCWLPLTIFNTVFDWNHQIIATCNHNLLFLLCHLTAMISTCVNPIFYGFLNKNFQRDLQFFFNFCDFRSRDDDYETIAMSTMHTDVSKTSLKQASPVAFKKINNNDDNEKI

Row | Structure (SMILES) | activation
1 | O=C(O)C1CCN(c2ccc([N+](=O)[O-])cc2[N+](=O)[O-])CC1 | -10.1%
2 | C=CCOc1ccc(/C=C2\SC(=S)N(CCC(=O)O)C2=O)cc1 | 6.81%
3 | O=C(c1cccc(S(=O)(=O)Nc2ccccc2Cl)c1)N1CCN(C(=O)c2ccco2)CC1 | 0.65%
4 | COc1ccccc1N(C)S(=O)(=O)c1ccc(Cl)c(C(=O)N2CCC(C(N)=O)CC2)c1 | 29.7%
5 | Cc1ccc(NC(=S)N2CCCC(c3ccccc3)=N2)cc1 | -12%
6 | O=C(Nc1ccccc1)C1CC(=O)n2c(nc3ccccc32)N1 (stereo unspecified) | 16.2%
7 | O=C(NCCCN1CCN(Cc2ccccc2)CC1)C1CCN(S(=O)(=O)N2CCCC2)CC1 | -28.8%
8 | COC(=O)c1ccc(COC(=O)c2cnccn2)cc1 | -11.9%
9 | O=C(N/N=C/c1ccc([N+](=O)[O-])o1)c1cccc(S(=O)(=O)N2CCOCC2)c1 | -11.9%
10 | CCOC(=O)c1cccc(NC(=O)CN(c2ccc(C)cc2)S(=O)(=O)c2c(C)noc2C)c1 | 18.8%
11 | COc1ccccc1OCCNC(=O)c1cc([N+](=O)[O-])cc([N+](=O)[O-])c1 | 1.67%
12 | S=C(NCc1ccc2c(c1)OCO2)NCc1ccco1 | -4.25%
13 | CSc1nc(-c2ccco2)nn1C(=O)CCc1ccccc1 | -13.4%
14 | COc1ccc(C(=O)C2CCCN(Cc3ccc4nonc4c3)C2)c(C)c1 (stereo unspecified) | -11.8%
15 | O=C(NC1CCN(Cc2ccccc2)CC1)c1ccc(Oc2cc(Cl)cc(Cl)c2)o1 | 2.83%
16 | Cc1c(CN2CCCCC2)c(O)n(CCO)c(=O)c1C#N | 10.5%
17 | COc1ccc(C(=O)NCC(=O)N/N=C/c2ccc([N+](=O)[O-])s2)cc1OC | 6.89%
18 | COCCNC(=O)/C(C#N)=C/c1nc(N(C)C)n(-c2ccc(F)cc2)c1Cl | 0.95%
19 | CCN(CC)CCNC(=O)C1c2ccccc2C(=O)N(C)C1c1cn(C)c2ccccc12 (stereo unspecified) | 10.4%
20 | CCC(=O)N1c2ccccc2NC2=C(C(=O)CCC2)C1c1ccco1 (stereo unspecified) | 19.7%
21 | COCCn1nnnc1C(c1ccccc1Cl)N1CCN(c2ccccc2OC)CC1 (stereo unspecified) | 89.3% (active)

Row | Structure (SMILES) | activation
22 | O=C(c1cc(-c2ccc(O)cc2)on1)N1CCCc2ccccc21 | -13.9%
23 | CC(NS(=O)(=O)c1ccccc1)c1n[nH]c(=S)n1-c1ccccc1 (stereo unspecified) | 30%
24 | COC(=O)c1sc(C(F)(F)F)c(-c2ccccc2)c1S(=O)(=O)N(C)C | 5.29%
25 | COc1ccc(NC(=O)c2nc(-n3nc(C)cc3C)ccc2Cl)cc1Cl | 9.04%
26 | COc1ccc(C(=O)COC(=O)c2nn(C)c(=O)c3ccccc23)c(OC)c1 | -10.6%
27 | Oc1ccc(/C=N/Nc2ccc(C(F)(F)F)cn2)cc1O | 54.9% (active)
28 | CCCc1nc2oc3c(=O)[nH]cnc3c2c2c1COC(C)(C)C2 | 8.17%
29 | O=C1CC(c2cccc(Cl)c2)CC(O)=C1C=Nc1ccccc1 (stereo unspecified) | -11.9%
30 | OC(COc1cccc2ccccc12)CN1CCN(c2ccccn2)CC1 (stereo unspecified) | 50.8% (active)
31 | CC(CCc1ccccc1)NCC(O)c1cccc([N+](=O)[O-])c1 (stereo unspecified) | 107% (active)
32 | Clc1ccc(C2=CSC3=Nc4cccc5cccc(c45)N23)cc1 | -26.6%
33 | CC1CCN(C2=NC(=O)/C(=C/c3cn[nH]c3-c3ccccc3)S2)CC1 | 1.73%
34 | CC(=O)c1cccc(NC(=O)Nc2ccc(C)cc2)c1 | -1.32%
35 | CC1=C/C(=N\OS(=O)(=O)c2ccccc2)C=CC1=O | 44.8% (active)
36 | COc1ccccc1OCCNCC(O)COc1cccc2[nH]c3ccccc3c12 (stereo unspecified) | 107% (active) and 106% (active)
37 | CC(=O)c1ccc(NC(=O)Nc2ccc([N+](=O)[O-])cc2C)cc1 | -8.87%
38 | Cn1cnnc1SCC(=O)NNC(=O)COc1ccc(Br)cc1 | -5.38%
39 | CCCCC(=O)Nc1cc(C)c2c(=O)oc3ccccc3c2n1 | 4.38%
40 | COC(=O)c1ccc(NC(=O)CN(c2ccc(C)cc2)S(=O)(=O)c2c(C)n[nH]c2C)cc1 | 38.8% (active)
41 | COc1ccccc1C(c1nnnn1CC1CCCO1)N1CCN(c2ccccc2)CC1 (stereo unspecified) | 12.6%
42 | CCOc1ncccc1C(=O)N(C)CC(=O)Nc1ccc(F)cc1 | -13.4%

Row | Structure (SMILES) | activation
43 | Cc1ccn(-c2cccc(-n3ccc(C)n3)n2)n1 | -27.2%
44 | Cc1ccc(C(=O)Nc2nnc(-c3cccs3)s2)cc1C | 19.3%
45 | CC(=O)Nc1ccc(OC(=O)COc2ccc(Br)cc2)cc1 | -18.4%
46 | Cc1cc(/C=C2/SC(=O)N(CC(=O)N3CCCC3)C2=O)ccc1N1CCOCC1 | 15.8%
47 | O=S(=O)(c1ccc(F)cc1)N1CC=C(c2ccccc2)CC1 | -6.53%
48 | Fc1ccc(-c2csc(-c3ccc(C4SCCS4)cc3)n2)cc1F | -5.29%
49 | CCOc1ccc(C2NC(=S)NC3=C2CCc2ccccc23)cc1 (stereo unspecified) | 10.5%
50 | CCOC(=O)CCCNC(=O)COC(=O)/C=C/c1ccc2c(c1)OCO2 | -7.21%
51 | COCCCNC(=O)c1ccc(CNS(=O)(=O)c2ccc(NC(C)=O)cc2)cc1 | 36.8% (active)
52 | CC(C)NC(=O)c1ccc(Sc2ccccc2)c([N+](=O)[O-])c1 | 4.46%
53 | CCNS(=O)(=O)c1ccc(NC(=O)Nc2cccc(OC)c2)cc1 | 13.3%
54 | CC(=O)O[C@]1(C(C)=O)CC[C@H]2[C@@H]3C=C(C)C4=CC(=O)CC[C@]4(C)[C@H]3CC[C@@]21C | -14.5% and 5.59%
55 | O=C(NCCCNc1ccc([N+](=O)[O-])cc1Cl)c1ccccc1F | -0.79%
56 | Cc1ccc(NC(=O)/C(=C/c2ccc([N+](=O)[O-])cc2)NC(=O)c2ccccc2)cc1 | 30.3%
57 | CC(C)(C)C(=O)NNC(=O)c1ccc(Oc2cc(Cl)cc(Cl)c2)o1 | -7.64%
58 | CCS(=O)(=O)N1CCN(C(=O)c2cccs2)CC1 | 3.05%
59 | CC(=O)Nc1ccc(NC(=O)C(C)n2c3ccccc3c3nc(=O)cc(C)n32)cc1 (stereo unspecified) | -7.92%
60 | O=C(NCCc1csc(-c2ccccc2)n1)c1ccccc1F | -10.8%
61 | O=C(O)/C=C/C(=O)Nc1ccc(F)cc1F | -9.35%

Reference: PubChem BioAssay AID1304 (The Scripps Research Institute Molecular Screening Center, 2008)
